The whole screen tested about 2,300 compounds, of which about 1,100 (48%) were called active. No rule for the calls is given here. So high a share suggests a set chosen from earlier hits. This is one part of the list. Results with a measured potency or affinity are listed apart.

The assay is described as follows: inhibitors in S. typhi counter-screen strain, dose response, counter-screen for PhoP regulon inhibitor project, fluorescence, 4 h (AID 2384). The following applies: S. typhi GFP reporter counter-screen; series mostly up to 150 µM.
`Cc1cc([N+](=O)[O-])nn1CC(=O)Nc1cccc2nonc12`: the inhibition result is “inactive”.

Regarding `CN1CCN(c2ccccc2NC(=O)c2cc3c(s2)-c2ccccc2OC3)CC1`, the inhibition result was “inactive”.

As to `COc1ccc(C)cc1S(=O)(=O)N1CCCC(C(=O)NCC2CCCO2)C1` (configuration not stated), the inhibition result was “inactive”.

Turning to `C/C(Cn1nnc([N+](=O)[O-])n1)=N\NC(=O)c1ccccc1`, the inhibition result was “inactive”.

Take `O=C(Nc1ccc(Cc2ccncc2)cc1)c1cccs1`: the inhibition result was “inactive”.

As for `COc1ccc(NC(=O)COC(=O)c2ccc([N+](=O)[O-])o2)cc1Cl`, the inhibition result is “inactive”.

Regarding `O=C(Nc1ccc(N2CCOCC2)c(Cl)c1)c1ccccc1F`, the inhibition entry is “inactive”.

For the molecule `Cc1cc2oc(C(=O)NCc3ccncc3)c(C)c2cc1C`, the inhibition result was “inactive”.

As for `Cc1onc(C(=O)/C=C/N(C)C)c1C(=O)Nc1nccs1`, the inhibition entry was “inactive”.

Take `Cc1cc(C)c2c(=O)[nH]c(SCC(=O)N3CCCCC3)nc2n1`: the inhibition result is “inactive”.

Take `COc1ccc(C2C(C(=O)N3CCC4(CC3)OCCO4)CC(=O)N2c2ccc(OC)cc2)cc1` (configuration not stated): the inhibition entry is “inactive”.

In the case of `COc1ccc(-c2cc(C(=O)Nc3ccc(S(=O)(=O)Nc4onc(C)c4C)cc3)c3ccccc3n2)cc1OC`, the inhibition entry is “inactive”.

For `CCOc1ccc(N2C(=O)CN(O)C=C3N=c4ccccc4=C32)cc1`, the inhibition result was “inactive”.

For `COc1ccc(-c2nc3cc(NC(=O)Cc4ccc(OC)c(OC)c4)ccc3o2)cc1`, the inhibition result was “inactive”.

Turning to `CC(=O)c1ccc(NC(=O)CN2CCCCCC2)cc1`, the inhibition entry was “inactive”.

As to `C[N+]1(CC2COC3(CCCCC3)O2)CCCCC1` (configuration not stated), the inhibition entry is “inactive”.

Take `CCn1nnnc1SCC(=O)c1cc(Cl)ccc1OC`: the inhibition result is “inactive”.

As to `COc1ccc(NC(=O)C2CCCN(C(=O)NC3CCCCC3)C2)cc1OC` (configuration not stated), the inhibition entry is “inactive”.

Take `O=c1cc(-c2ccccc2)nc2nc(-c3ccco3)[nH]n12`: the inhibition result is “inactive”.

Consider `C#CCOCCOCCOCCNc1nc(N2CCN(C(=O)CCCCCCCCCCNC(=O)[C@H]([C@@H](C)CC)n3cc(CCCCCN)nn3)CC2)nc(N2CCN(C(=O)CCCCCCCCCCNC(=O)[C@@H]([C@H](C)O)n3cc(C)nn3)CC2)n1`, for which the inhibition entry was “inactive”.

With `CS(=O)(=O)N1CC(C(=O)NC2CC2)Oc2ccc(Cl)cc21` (configuration not stated), the inhibition entry was “inactive”.

As for `CCOC(=O)C1=C(C)NC(SCC(N)=O)=C(C#N)C1c1ccncc1` (configuration not stated), the inhibition result was “inactive”.

Regarding `Cc1ccc(SCc2[nH]nc3c2C(c2cccnc2)C(C#N)=C(N)O3)cc1` (configuration not stated), the inhibition result was “inactive”.

Take `CN(CC(=O)NCc1ccncc1)S(=O)(=O)c1ccccc1`: the inhibition entry is “inactive”.

Regarding `COCCNC(=S)N=Nc1c(O)[nH]c2ccc([N+](=O)[O-])cc12`, the inhibition entry is “inactive”.

`c1ccc2c(c1)nc(N1CCOCC1)c1c3ccccc3[nH]c21`: the inhibition entry is “inactive”.

In the case of `Cc1cc(C)c(CSc2ncnc3nc[nH]c23)c(C)c1`, the inhibition result was “inactive”.

For `O=C(c1ccco1)N1CCCN(Cc2nc(-c3ccc4c(c3)OCO4)no2)CC1`, the inhibition result is “inactive”.

For `OCn1ncn(-c2ccccc2)c1=S`, the inhibition result was “inactive”.

In the case of `CCN(CC)/C(N)=N/c1nc(C)cc(C)n1`, the inhibition result was “inactive”.

For the molecule `Cc1cc(C)c2nc(/N=C(\N)NC(=O)c3ccccc3)nc(C)c2c1`, the inhibition result was “inactive”.

In the case of `COc1ccc(OC)c(NC(=O)CSc2nnc3ccc(-c4ccncc4)nn23)c1`, the inhibition entry was “inactive”.

On to `O=c1ccn(CCc2c[nH]c3ccccc23)c2c1CCCC2`, for which the inhibition entry is “inactive”.

Regarding `O=C(NCc1ccccc1)N[C@@H](Cc1c[nH]c2ccccc12)C(=O)O`, the inhibition result is “inactive”.

Regarding `CN(C)C(=O)CC12CC3CC(C1)CC(CC(=O)N(C)C)(C3)C2`, the inhibition result was “inactive”.

`O=C(Cn1[nH]c(=O)c2ccccc2c1=O)Nc1ccc(-c2nnc3n2CCCCC3)cc1`: the inhibition result was “inactive”.

For `Cc1cc(Cl)ccc1OCC(=O)Nc1nc(-c2cccnc2)cs1`, the inhibition result is “inactive”.

Regarding `CCOC(=O)C1CCCN(C/C(O)=C(\C#N)c2nc(-c3ccccc3)cs2)C1` (configuration not stated), the inhibition result was “inactive”.

With `O=C1C2C3C=CC(CC3)C2C(=O)N1/N=C/c1ccc(O)cc1` (configuration not stated), the inhibition result was “inactive”.

For the molecule `Cc1cccc(NC(=O)c2sc3nc(-c4ccccc4)cn3c2C)n1`, the inhibition result is “inactive”.

Consider `O=C(Nc1ccc(N2CCOCC2)c(Cl)c1)c1ccc(-n2cnnc2)cc1`, for which the inhibition result was “inactive”.

Take `CCOC(=O)C1=C(C)NC(=O)NC1c1ccc(NC(C)=O)cc1` (configuration not stated): the inhibition result was “inactive”.

For `CSC1=NC2(C)CCCCC2C12C=CC(=O)C=C2` (configuration not stated), the inhibition entry is “inactive”.

Turning to `Nc1cncc(C(=O)O)c1`, the inhibition entry was “inactive”.

Turning to `CC1CCCC(NC(=O)COC(=O)CCSc2ccccc2)C1C` (configuration not stated), the inhibition entry was “inactive”.

As for `Cc1cccc(NC(=O)CSc2nc3c([nH]c4ccccc43)c(=O)n2C)c1`, the inhibition result is “inactive”.

Consider `CC(C)OCCCn1c(=S)[nH]c2cc3c(cc2c1=O)OCO3`, for which the inhibition entry was “inactive”.

With `CCS(=O)(=O)N1CCC(C(=O)NCc2cc(OC)ccc2OC)CC1`, the inhibition entry was “inactive”.

On to `CC(C)c1ccc(N(C(=O)C(F)(F)F)C(C(=O)NC2CCCCC2)c2ccncc2)cc1` (configuration not stated), for which the inhibition entry was “inactive”.

For `COc1ccc(NC(=O)CCNS(=O)(=O)c2cccc3nonc23)cc1`, the inhibition entry was “inactive”.

As to `COc1ccc(N2CCN(c3cc(C)c4ccc(O)cc4n3)CC2)cc1`, the inhibition entry is “inactive”.

On to `N=c1ccccn1CC(O)COc1ccccc1` (configuration not stated), for which the inhibition entry is “inactive”.

For the molecule `Clc1ccc2nc(N3CCCCC3)[nH]c2c1`, the inhibition result was “inactive”.

`CSc1nc2cc(Oc3cccc(Cl)c3Cl)c(Cl)cc2[nH]1`: the inhibition entry was “inactive”.

For the molecule `CC(=O)c1c(C)[nH]c(C(=O)CSc2nnc(-c3ccc(Cl)cc3)n2CC2CCCO2)c1C` (configuration not stated), the inhibition entry is “inactive”.

Consider `O=C(NC(O)C(=O)c1ccccc1)c1ccc(F)cc1` (configuration not stated), for which the inhibition result is “inactive”.

Regarding `CC(C)C(NC(=O)c1ccc(Cl)cc1)C(=O)NCC1CCCO1` (configuration not stated), the inhibition result is “inactive”.

As for `Clc1ccc2c(c1)c1cc(Cl)ccc1n2CN1CCOCC1`, the inhibition result was “inactive”.

For the molecule `CC(=O)N(CCC1(c2ccc(C)cc2)CCOC(C(C)C)C1)Cc1ccco1` (configuration not stated), the inhibition entry was “inactive”.

In the case of `c1cc(N2CCCC2)ccc1C(c1nnnn1C1CCCCC1)N1CCOCC1` (configuration not stated), the inhibition entry was “inactive”.

As for `COc1nccnc1NS(=O)(=O)c1ccc(NC(=S)NC(=O)c2cccnc2)cc1`, the inhibition result was “inactive”.

For `O=C(NC(=S)Nc1ccc(S(=O)(=O)Nc2nccs2)cc1)c1cccnc1`, the inhibition entry is “inactive”.

Turning to `C=C(C)COc1ccc2c(C)c(CCC(=O)NC3CC3)c(=O)oc2c1`, the inhibition result is “inactive”.

As to `O=C1C(Cl)=C(NCc2cccnc2)C(=O)c2ccccc21`, the inhibition entry was “inactive”.

For the molecule `O=C(c1ccccc1)N1CCN(c2ccc([N+](=O)[O-])c(NCc3ccco3)c2)CC1`, the inhibition result was “inactive”.

In the case of `CCCC(=O)Nc1c2c(nn1-c1ccc(C)cc1C)CSC2`, the inhibition result is “inactive”.

For `NC(N)=NC(N)=Nc1cccc2ccccc12`, the inhibition result was “inactive”.

For `Cc1c(C(=O)O)oc2c3c(ccc12)OCCO3`, the inhibition entry is “inactive”.

In the case of `Cc1ccnc(NS(=O)(=O)c2ccc(N=CC3=C(O)CC(C)(C)CC3=O)cc2)n1`, the inhibition result is “inactive”.

Consider `N#Cc1nc(Cc2cccc3ccccc23)oc1NCCCN1CCOCC1`, for which the inhibition result is “inactive”.

With `N#Cc1nc(Cc2ccccc2)oc1NCCN1CCOCC1`, the inhibition entry was “inactive”.

Consider `CCCNC(=O)COc1ncnc2sc(C)c(C)c12`, for which the inhibition entry was “inactive”.

Consider `COc1ccc(-n2cnc3c(sc4nc(N5CCOCC5)c5c(c43)CCCC5)c2=O)cc1`, for which the inhibition entry was “inactive”.

In the case of `Cc1cc(=O)oc2c(CN(C)Cc3ccccc3)c(O)ccc12`, the inhibition entry is “inactive”.

For `CC(C)(C)NC(=O)c1ccc2c3c(cccc13)CC2`, the inhibition entry is “inactive”.

In the case of `Cc1ccc(C(=O)N2C(=S)C(c3ccc(F)cc3)=NC23CCN(C)CC3)cc1`, the inhibition entry was “inactive”.

As to `COC(=O)c1ccc(C)c(NC(=O)CN2C(=O)c3ccccc3S2(=O)=O)c1`, the inhibition result is “inactive”.

With `CC(C)(C)Nc1nc(-c2ccccn2)nc2ccccc12`, the inhibition result was “inactive”.

As for `COC(=O)c1ccccc1NC(=O)CSc1ncn[nH]1`, the inhibition result is “inactive”.

In the case of `O=C1Nc2ccccc2C1=Nc1ccc(S(=O)(=O)Nc2nccs2)cc1`, the inhibition result was “inactive”.

In the case of `Cc1ccc(-c2nc(C(=O)NCCCN(C)C)cc3c2[nH]c2ccccc23)cc1`, the inhibition result was “inactive”.

Regarding `CCc1nc(C)ccc1OCC(=O)NCCCN(C)C`, the inhibition entry was “inactive”.

For `Oc1ccc(C=Nc2ccc3ncccc3c2)c(O)c1`, the inhibition result is “inactive”.

With `Cc1ccc(C2CC(=O)NC(SCCC(C)C)=C2C#N)cc1` (configuration not stated), the inhibition result is “inactive”.

Regarding `C=CCN1C(=O)C(O)(CC(=O)c2c(C)n[nH]c2C)c2cc(Br)ccc21` (configuration not stated), the inhibition entry was “inactive”.

As for `Cc1cc[n+](CC(=O)c2ccc(NC(=O)c3ccccc3)cc2)cc1`, the inhibition entry was “inactive”.

With `CCc1ccc2c(c1)CCCN2C(=O)c1ccccc1C(=O)O`, the inhibition result was “inactive”.

With `COc1ccc2c(c1)cc1n2CCN=C1N`, the inhibition result was “inactive”.

Take `COc1c(N2CCN(C(=S)NCc3ccccc3)C(C)C2)c(F)cc2c(=O)c(C(=O)O)cn(C3CC3)c12` (configuration not stated): the inhibition result was “inactive”.

Take `CCCC(=O)c1c(NC)cc(C)oc1=O`: the inhibition result is “inactive”.

Consider `Cc1c(-c2ccccc2)[n+](=O)c2c(n1[O-])CCCC2`, for which the inhibition entry was “inactive”.

For `O=C(Nc1ccc(F)cc1)C1CCC(CNc2c(N3CCCCC3)c(=O)c2=O)CC1` (configuration not stated), the inhibition entry is “inactive”.

Take `Nc1nc(N2CCN(c3ccccn3)CC2)nc2ccccc12`: the inhibition result is “inactive”.

For `Cc1ccc(Cn2c(=N)c(C(=O)NCCN3CCOCC3)cc3c(=O)n4ccccc4nc32)cc1`, the inhibition result is “inactive”.

On to `CN1CCc2nc(SCC(=O)Nc3cccc(F)c3)c(C#N)c(-c3cccs3)c2C1`, for which the inhibition result was “inactive”.

Turning to `CCOc1ccccc1NC(=O)CSc1nc(N)c(C#N)cc1C#N`, the inhibition result is “inactive”.

In the case of `COCCn1c(SCC(=O)Nc2nnc(C)s2)nnc1-c1c[nH]c2ccccc12`, the inhibition result was “inactive”.

Turning to `N#CCCn1ncc2ccccc21`, the inhibition result was “inactive”.

For `C=CCOC(=O)C1=C(C)NC2(O)c3ccccc3C(=O)C12O` (configuration not stated), the inhibition result is “inactive”.

As to `COC(=O)c1ccc(Cn2cnc3ccccc3c2=O)cc1`, the inhibition result was “inactive”.

`N#C/C(=C\c1ccc[nH]1)C(=O)NC1CC1`: the inhibition result was “inactive”.

On to `O=c1c2ccccc2nc2n1CCc1c-2[nH]c2ccccc12`, for which the inhibition result was “inactive”.

For the molecule `CC1(C)Oc2ccc3ccc(=O)oc3c2/C(=C/NCCN/C=C2\C(=O)C(C)(C)Oc3ccc4ccc(=O)oc4c32)C1=O`, the inhibition result is “inactive”.

On to `CC1CCN(C(=O)CSc2nnc(Cc3cc(=O)[nH]c(=O)[nH]3)n2-c2ccc(Cl)cc2)CC1`, for which the inhibition result is “inactive”.

Regarding `Cn1nnnc1SCC(=O)Nc1ccccc1-c1ccccc1`, the inhibition result is “inactive”.

Turning to `Cn1c(CCN2CCN(c3ccccn3)CC2)nc2cc(NC(=O)COc3ccccc3)ccc21`, the inhibition result is “inactive”.

For `CCOC(=O)N1CCC(=NNc2ccnc3cc(Cl)ccc23)CC1`, the inhibition result is “inactive”.

With `O=C(c1ccc2c(c1)[nH]c(=S)n1c3ccccc3nc21)N1CCN(c2cccc(Cl)c2)CC1`, the inhibition result is “inactive”.

On to `O=C(CSc1ccccn1)N/N=C/c1c[nH]c2ccccc12`, for which the inhibition entry is “inactive”.

On to `COC(=O)CC1C(=O)NCCN1C(=O)CSc1nc2ccc([N+](=O)[O-])cc2s1` (configuration not stated), for which the inhibition entry is “inactive”.

Take `Cn1cnnc1SCC(=O)Nc1ccc2nc(SCc3ccccc3)sc2c1`: the inhibition result is “inactive”.

Turning to `C(=N\Nc1nc2ccccc2[nH]1)/c1ccc2ncccc2c1`, the inhibition entry is “inactive”.
